Source: PubChem BioAssay AID2289 (National Center for Advancing Translational Sciences (NCATS), 2010)
Screen size: about 340,000 compounds; about 3,300 (0.97%) were called active. Not shown: some 9% with an inconclusive outcome. Calls come from the whole dose curve; as a rule, active = well fitted inhibition curve with a large enough effect; inconclusive = small, poorly fitted or top-dose-only effect, or effect the other way; inactive = flat fitted curve, though single readings scatter. Some of the results follow.

assay: qHTS Assay for Modulators of miRNAs and/or Inhibitors of miR-21; details: HeLa miR-21-FLuc reporter, luciferase luminescence, 48 h; actives lower the signal; note: nearly all actives have a fitted effect of over 55% in size
Method in brief: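 Luminescence from a firefly luciferase reporter carrying a miR-21 binding site downstream, stably expressed under a CMV promoter in HeLa cells that make miR-21 endogenously, reports miRNA modulation after 48 h compound exposure up to approximately 40uM final.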
Potency is the fitted concentration of half-maximal effect.

Potency, active:
O=C(O)c1ccc(N/N=C/C=C/c2ccccc2[N+](=O)[O-])cc1 4.65 µM
CCCn1cnc2cc(NCc3cccs3)ccc21 7.36 µM
COc1ccc2nc3oc(C(=O)N4CCCCC4)cc3cc2c1 1.04 µM
C/C(=N/NC(=O)c1ccccc1)C(=O)O 2.93 µM
COC(=O)c1ccc(-c2ccc(Cl)cc2)nc1C 1.47 µM
Cc1cc(C(=O)Nc2ccccc2)oc(=O)c1 6.56 µM
Cc1cc(Cl)c2oc(C(=O)N(C)CC3CCOCC3)c(C)c2c1 14.7 µM
CC(C)(C)n1cnc2cc(NCc3ccc(Br)cc3)ccc21 4.14 µM
O=C(NC(=O)c1ccc(Cl)cc1)OC1CCCCC1 16.5 µM
O=C(N=C1c2ccccc2CN1c1ccc(F)c(Cl)c1)c1cccnc1Cl 6.56 µM
O=C(Nc1ccc(-c2nc3ccccc3s2)c(O)c1)C1=COCCO1 0.261 µM
O=C(NC12CC3CC(CC(C3)C1)C2)c1ccc(-c2ccc(Br)cc2)o1 7.36 µM
COC(=O)c1cc2c(ccn2-c2ccc(F)cc2)n1Cc1ccc(OC(C)=O)cc1 18.5 µM
COc1ccccc1NC(=O)Nc1ccc(N2CCOCC2)cc1 8.26 µM
O=c1c2ccccc2nc2sc3ccccc3n12 6.56 µM
C#Cc1cccc(NC(=O)c2ccc(Cl)cc2Cl)c1 1.17 µM
Cc1ccc(C2=N/C(=C/N3CCOCC3)C(=O)O2)cc1 6.56 µM
COCCC1CCCCN1C(=O)c1ccc2nc(Cc3ccccc3F)oc2c1 (centres undefined) 4.14 µM
O=C(O)c1cc(N/N=C/C(Cl)=C/c2ccccc2)ccc1Cl 0.233 µM
Cc1cccc(NC(=O)/C(C#N)=C/c2ccco2)c1 4.14 µM
CC(C)Sc1ncnc2c1cnn2-c1ccccc1 2.61 µM
NNC(=O)c1cccc(COc2ccc3c(c2)CCC3)c1 0.185 µM
Cc1nn(-c2cccc([N+](=O)[O-])c2)c(N)c1-c1ccccc1 4.14 µM
CCCCn1cnc2c(oc3ccccc32)c1=O 13.1 µM
COCCNc1oc(-c2ccc(Cl)cc2)nc1C#N 9.27 µM
COc1ccc(-c2nnc(-c3ccc(C)cc3)o2)cc1 2.07 µM
Cc1ccc2cc(NC(=O)c3ccccc3C)ccc2n1 5.85 µM
Cc1occc1C(=O)NN=C1C2CC3CC(C2)CC1C3 1.31 µM
O=C(Cc1ccccc1[N+](=O)[O-])NCc1ccc2c(c1)OCO2 10.4 µM
C/C(=N\NC(=O)c1csc(C)c1C)c1ccc(C)s1 13.1 µM
Cc1cc(C(=O)CSc2ccc3c(c2)OCCO3)c(C)n1C1CC1 7.36 µM
CCn1c(C)cc(/C=C2/SC(=S)NC2=O)c1C 10.4 µM
CCOC(=O)C1=C(CSc2nc(-c3ccccc3)ccc2C#N)OC(N)=C(C#N)C1c1ccc(OC)cc1 (centres undefined) 11.7 µM
Cc1ccccc1-c1ncnn1-c1sc2c(c1C#N)CCCCC2 1.31 µM
Cc1cc(C(=O)Nc2cnc3ccccc3c2)ccc1[N+](=O)[O-] 0.736 µM
CC(Cc1cccs1)NC(=O)c1cccc(Cl)c1 (centres undefined) 6.56 µM
COc1ccc2nc(SCc3cccc(C)c3)nc(C)c2c1 7.36 µM
COCCn1c(C(F)(F)F)ccc(NC(=O)c2ccccc2)c1=O 1.85 µM
CCCCN1CCc2c([nH]c3ccc(C)cc23)C1=O 0.826 µM
O=C(/C=C/c1ccc(F)cc1)NCCC1=CCCCC1 7.36 µM
Cc1ccc(-c2nnc(/C=C/c3ccccc3)o2)cc1 0.329 µM
C=CCNC(=O)/C=C/c1ccc(C(C)C)cc1 7.36 µM
COc1ccc(-c2cc(C(=O)c3c(N)n(C)c(=O)n(C)c3=O)c3ccccc3n2)cc1OC 4.65 µM
COc1cc(OC)c2c(=O)cc(-c3ccccc3)oc2c1 6.56 µM
COc1cc(SC)ccc1C(=O)Nc1ccc2c(c1)CCC2 1.31 µM
COc1ccc(C2=NN(C(C#N)c3ccc(OC)cc3)C(c3ccccc3)C2)cc1 (centres undefined) 2.33 µM
Cc1cc(O)cc2c(=O)c3ccccc3sc12 16.5 µM
COc1ccccc1-c1cnn2c(N3CCOCC3)cc(C)nc12 14.7 µM
COc1cc2cc(C#N)c(SCC(=O)N3CCOCC3)nc2cc1OC 11.7 µM
CN(C(=O)c1cc(-c2ccccc2)on1)C1CCCCC1 2.07 µM
O=C(COc1ccc(Br)cc1Br)NC(=S)Nc1cccc(CO)c1 1.65 µM
COc1ccc(-c2nnc(SCC(=O)c3ccc[nH]3)n2-c2ccccc2)cc1 13.1 µM
COc1ccc2c(c1)Cc1sc(NC(C)=O)nc1-2 0.631 µM
COc1cc(CCC(C)=O)ccc1OC(=O)c1c(F)cccc1Cl 2.93 µM
Cc1ccc2nc(-c3ccc(NC(=O)COc4ccccc4C(C)(C)C)cc3)sc2c1 6.56 µM
CC(C)OC(=O)c1ccc2nc3ccccc3nc2c1 0.656 µM
Cc1ccc(NC(=O)C2CCCN(c3ncccn3)C2)cc1C (centres undefined) 14.7 µM
CN(C)Cc1c(-c2ccc(Cl)cc2)nc2ccccn12 6.56 µM
O=C(Nc1ccc(F)cc1)c1nsc(Cl)c1Cl 1.65 µM
COc1cccc([C@@H]2Oc3ccc(OC)cc3C(=O)[C@H]2OC(=O)NCc2ccc3c(c2)OCO3)c1 5.85 µM
CC(=O)Nc1ccc(-c2nc3ccc(NC(C)=O)cc3o2)cc1 3.69 µM
COc1ccc(NC(=S)c2ccccc2)cc1 6.56 µM
Cc1ccc(C(=O)NCCc2c[nH]c3ccccc23)s1 5.21 µM
CCOC(=O)c1oc2c(c1C)/C(=N/O)CCC2 11.7 µM
Cc1cc2oc(C(=O)Nc3nonc3C)c(C)c2cc1C 0.656 µM
Nc1nn2cc(-c3ccccc3)nc2c2ccccc12 0.521 µM
COc1cccc(C(=O)Nc2ccc3c(c2)OCO3)c1OC 2.07 µM
Cc1cc(N2CCOCC2)nc(SCC(=O)c2ccccc2)n1 13.1 µM
CCc1nonc1NC(=O)c1oc2cc(C)c(C)cc2c1C 5.85 µM
